Hit rate of the full screen: of about 1,200 compounds, about 400 (33%) were called active. Not all results are given here. Potency and affinity values are given separately. Unmarked numbers belong to inactive results. The rule behind the calls is not given here.
Test: mammalian cell cytotoxicity, dose response, cytotoxicity control (AID 434958);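 note: cells exposed to compound for 72 hours before readout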
Conditions: cytotoxicity counter-screen; series mostly up to 40 µM; viability: at the top concentration

Structure (SMILES) | viability
CCOC(=O)N1CCC(N2CCN(S(=O)(=O)c3ccc(Cl)cc3)CC2)CC1 | 98.2%
COc1ccc(-c2csc(Nc3ccc(C)cn3)n2)cc1OC | 89.5%
Cc1nnnn1/C(=C\c1ccccc1)C(=O)OCC(=O)Nc1ccc(Cl)cc1F | 101%
Cc1ccccc1OCC(=O)Nc1ccccc1-c1ccccc1 | 86.1%
c1ccc(-c2noc(-c3cccc4ccccc34)n2)cc1 | 93.3%
O=C(CC(=O)c1ccccc1)Nc1ccc2c(c1)OCCO2 | 104%
O=C(Cc1ccccc1Cl)Nc1nc2ccccc2[nH]1 | 102%
Cc1ccc(CC(=O)Nc2nc3ccccc3[nH]2)cc1C | 91.3%
COc1ccc2sc(-c3ccc(N(C)C)cc3)c(C#CC(C)(C)O)c2c1 | 81.6%
CSc1nnc(C)c(/C=C/Nc2ccc(Cl)cc2)n1 | 95.5%
Cn1cc(C(=O)N/N=C/C(Br)=C\c2ccccc2)ccc1=O | 96%
CCOc1cc(C(=O)N2CCC(CC3CC(c4ccccc4)=NO3)(C(=O)NCc3ccc(OC)cc3)CC2)cc(OCC)c1OCC (stereo unspecified) | 81.2%
CC/C(=N\NC(=S)NC(C)C)c1ccc(OC)c(OC)c1 | 82.5%
c1ccc(-n2c3ccccc3c3ccccc32)cc1 | 95%
CSc1cccc(NC(=O)c2ccc(Cl)nc2)c1 | 90%
O=C(N[C@@H](Cc1ccccc1)C(=O)CCl)OCc1ccccc1 | 104%
C/C(=N\NC(=O)c1cccc(Cl)c1)c1cccc(NC(=O)C(C)C)c1 | 90.2%
CC(C)C[C@H](NC(=O)c1nc[nH]c1C(=O)N1CCN(C(=O)OC(C)(C)C)CC1)C(=O)OCc1ccccc1 | 84.4%
O=C1CC(Nc2ccc(N3CCOCC3)cc2)C(=O)N1C1CCCCC1 (stereo unspecified) | 104%
O=C(O)CCN1C(=O)/C(=C/c2ccc(-c3nc4ccccc4s3)o2)SC1=S | 97.4%
COc1ccc(-c2cc3nc(C)cc(N4CC(C)CC(C)C4)n3n2)cc1 (stereo unspecified) | 90.8%
C/C(CC(=O)Nc1c(C)cc(C)cc1C)=N\NC(=O)c1cnccn1 | 102%
O=C(OCC(=O)N1CCc2ccccc21)c1ccc(Cl)nc1 | 96.5%
Cc1cc(NC(=O)CCS(=O)(=O)c2nc(-c3ccccc3)cc(C(F)(F)F)n2)no1 | 95.8%

Structure (SMILES) | viability
CC/C(=N\NC(=O)c1ccc(N(C)C)cc1)c1ccccc1 | 94.5%
O=C(COn1nnc2ccc(Cl)cc21)NC12CC3CC(CC(C3)C1)C2 | 86.8%
CCc1ccc(NC(=O)C2C3/C=C\CCCCC32)cc1 (stereo unspecified) | 89.2%
CCOC(=O)/C=C/c1ccc2c(c1)S(=O)(=O)N(Cc1ccc(OC)cc1)[C@H]2CC(=O)OCC | 101%
O=C(COC(=O)C1=COCCO1)Nc1ccc2c(c1)OCO2 | 98%
CCOC(=O)c1c(C)[nH]c(N=Nc2ccccc2Cl)c1C | 82.2%
COCCCNCCOCCOc1ccc(C)cc1Br | 89.6%
COc1cccc(NC(=S)Nc2cc(C)cc(C)n2)c1 | 92.3%
O=C(O)c1cc(-c2ccco2)nc2ccc(Br)cc12 | 96.8%
CN(C)S(=O)(=O)n1cc(/C=C(\NC(=O)c2ccccc2)C(=O)NCCN2CCOCC2)c2ccccc21 | 99.1%
CCOC(=O)c1ccc(N2CN(CCc3ccccc3)CNC2=S)cc1 | 94.3%
CC(C)(C)c1nnc2sc(SCC(=O)c3cccs3)nn2c1=O | 101%
CNC(=O)COC(=O)c1ccccc1NC(=O)c1ccco1 | 89.6%
CCCn1nc(NC(=O)c2ccco2)c2cc3cc(C)ccc3nc21 | 90.7%
COc1ccc(NC(=O)CCc2ccccc2)cc1NC(=O)c1ccco1 | 85.7%
C=CCOc1ccc(C2N3CC4(C)CN2CC(CCC)(C3)C4=O)cc1 (stereo unspecified) | 97.2%
CC(C(=O)Nc1nc2ccccc2[nH]1)N1C(=O)C2CC=CCC2C1=O (stereo unspecified) | 99.8%
CCC(=O)NC(=S)Nc1ccc(-c2nc3ccccc3s2)cc1 | 98.2%
CCOc1ccc(S(=O)(=O)n2nnc3ccccc32)cc1C(C)C | 102%
COC(=O)c1c(-c2ccc(OC)cc2)oc2ccc(-c3cc(OC)c(OC)c(OC)c3)cc12 | 81.5%
O=C(NCCC1=CCCCC1)NC1CCCCC1 | 105%
CCC1CCCCN1C(=O)CSc1nnc(-c2ccc(Cl)s2)o1 (stereo unspecified) | 98%
O=C(NCc1ccco1)c1cc2n(n1)C(C(F)(F)F)CC(c1ccc(F)cc1)N2 (stereo unspecified) | 92.2%
O=C(CN1CCN(c2ccccn2)CC1)Nc1ccc(Cl)c(C(F)(F)F)c1 | 95.8%

Structure (SMILES) | viability
N#Cc1ccc(NC(=O)COC(=O)C2=COCCO2)cc1 | 109%
CCOC(=O)c1c(C)oc2c1c(CN1CCN(C(=O)OCC)CC1)c(O)c1ccccc12 | 86.2%
COc1cc2c(cc1OC)C(c1ccccc1)CC2=O (stereo unspecified) | 85.2%
Cc1ccccc1Cn1cc(NC(=O)CSc2nc3c(c(C(F)(F)F)n2)CCc2ccccc2-3)cn1 | 90.7%
CCO[C@H]1OC(C(=O)NCc2nc3ccccc3[nH]2)=C[C@@H](c2cn(C(C)=O)c3ccccc23)[C@@H]1CCCO | 81.8%
CCCc1c(C)nc2c(OC)cccc2c1SCC(=O)O | 107%
O=C(O/N=C\c1ccc(N2CCCCC2)c([N+](=O)[O-])c1)c1c(F)cccc1F | 95.2%
c1ccc2c(c1)Cn1nc(Cc3nc4c(s3)CCCC4)nc1-2 | 108%
COc1ccc2nc(NC(=O)NC3CCCCC3)sc2c1 | 92.6%
CC(=O)c1ccc(N2CCN(c3ncc(C(F)(F)F)cc3Cl)CC2)cc1 | 81.7%
O=C(Nc1ccc(Cl)cc1F)c1cccc2ccccc12 | 95.1%
CCc1ccccc1NC(=O)CNC(=O)c1cc(C2CC2)nn1-c1ccccc1 | 93.1%
O=C(NCc1ccc2c(c1)OCO2)Nc1ccc2ccccc2c1 | 86.2%
CCN(CC)C(=O)CSc1nnc2nnc3cc(OC)ccc3n12 | 102%
CN1C/C(=N\S(=O)(=O)c2ccccc2)N(C)C1=O | 92.3%
Cn1cccc1/C=C1/C(=O)NC(=O)N(Cc2ccc(F)cc2)C1=O | 92.6%
COCCNC(=S)N/N=C1\CC(C)CC(C)(C)C1 (stereo unspecified) | 94.2%
CC(=O)Nc1cccc(-n2nnc(SCC(=O)Nc3ccc(F)c(Cl)c3)n2)c1 | 91.8%
COC(=O)CN1C(CN2CCOCC2)=Nc2ccc(Br)cc2C1c1ccccc1 (stereo unspecified) | 89.5%
CSc1ccc(/C=C/C(=O)Nc2ccccc2)cc1 | 92.7%
CCOc1ccc(N2C(=O)CC(N)C2=O)cc1 (stereo unspecified) | 101%
CCCC(C)NC(=O)c1ccc(OCc2ccc(Cl)cc2)c(OC)c1 (stereo unspecified) | 80%
O=C(NC1CCCCCCC1)c1ccc(Br)cc1 | 97%

Source: PubChem BioAssay AID434958 (Southern Research Specialized Biocontainment Screening …, 2010)
